From PubChem BioAssay AID2315 (National Center for Advancing Translational Sciences (NCATS), 2010) come the findings set out here.

The campaign covered roughly 290,000 compounds. About 27,000 (9.3%) were called active. The full list was thinned out, with actives kept by preference. Values without a mark were called inactive. Rule as the data show it: active = inhibition mostly above about 28% (no sharp cut-off); inactive = mostly below about 43%.

The term inhibition denotes the change of the read-out against control, counted positive when it falls.

This test in a line: A qHTS for Small Molecule Inhibitors of Shiga Toxin. Also: 0% is about no effect. The note with it: Vero cells, Shiga toxin protein synthesis inhibition reporter; at 38.7 µM, stronger effect = higher value.
In the case of `CCCn1c(C)cc(C(=O)COC(=O)c2c(C)nn(-c3ccccc3)c2C)c1C`, the inhibition was 37.3% (active).
Turning to `O=C(c1ccco1)N1CCN(C(=O)c2cc(-c3ccccc3F)no2)CC1`, the inhibition is 66.3% (active).
As for `Cc1cccc(CN2CCC(CNC(=O)Nc3ccc(F)c(Cl)c3)CC2)c1`, the inhibition is -4.78%.
Regarding `Cc1cc(NC(=O)CSc2nnc(-c3ccc(Cl)s3)o2)no1`, the inhibition is 20.2%.
The figure for `Cc1ccc(S(=O)(=O)N2CCC(C(=O)NCC3CCCO3)CC2)cc1` (stereo not given) is -25.2%; for `CCOc1ccccc1CNS(=O)(=O)c1cc(-c2cc(C)no2)ccc1C` it is -5.31%; for `COc1ccc(-n2ncc3c(SCC(=O)NNC(C)=O)ncnc32)cc1` it is 25.6% (active).
For `COc1ccc(CNC(=O)C2CC(c3ccc(C(F)(F)F)cc3)=NO2)cc1` (stereo not given), the inhibition was -4.35%.
With `O=C(NCc1cccs1)c1ccc2c(c1)ncn2C1CCCC1`, the inhibition is 38% (active).
In the case of `CSc1nnc(-c2ccc(C(F)(F)F)cn2)o1`, the inhibition is 47.1% (active).
Turning to `COc1ccc(NC(=O)N2CCCC(c3nc(-c4ccc(F)cc4)no3)C2)cc1` (stereo not given), the inhibition was 96% (active).
In the case of `COCCN1C(=O)C(=O)/C(=C(/O)c2ccc(S(=O)(=O)N3CCOCC3)cc2)C1c1ccc(O)c(OC)c1` (stereo not given), the inhibition is 2.24%.
As to `Cc1cccc(NC(=O)c2sc(-c3ccccc3)nc2-c2ccc([N+](=O)[O-])cc2)c1`, the inhibition was -1.42%.
Take `C=Cc1ccc(C(=O)N2CCCC(CCC(=O)N3CCN(c4ccccn4)CC3)C2)cc1` (stereo not given): the inhibition was 4.52%.
As to `COc1ccc(C(=O)NC(C)Cn2nc(C)cc2C)cc1OC1CCN(C(C)=O)CC1` (stereo not given), the inhibition is -5.64%.
Take `Cc1cccc(NC(=O)C2CCCN(C(=O)Nc3ccc(F)cc3)C2)c1C` (stereo not given): the inhibition was 1.84%.
In the case of `CC(C)C(=O)Nc1ccc(C(=O)NNC(=O)c2cccs2)cc1`, the inhibition was 28.6%.
`O=C(NCc1ccccc1Cl)C1CCN(S(=O)(=O)c2cccc3nonc23)CC1`: the inhibition was 9.83%.
As to `CC(=O)c1ccccc1OCc1ccc(C(=O)c2ccccc2)cc1`, the inhibition was 10.9%.
On to `NC(=O)c1cc(-c2cccnc2)nc2ccc(Br)cc12`, for which the inhibition is 20%.
To `Cc1c(C(=O)NC(=S)NCc2cccnc2)oc2ccccc12` belongs -22.1%.
The figure for `O=C(Nc1cccc(CCc2ccccn2)c1)c1ccc(Cl)cc1` is 22.8%; for `COc1ccc(-c2cn3cccnc3n2)cc1` it is 50.1% (active).
Take `Cc1ccc(/C=N/NC(=O)CSc2nc3ccccc3o2)cc1`: the inhibition is 83.9% (active).
In the case of `CC(C)C(=O)Nc1ccc2oc(=O)ccc2c1`, the inhibition is 31%.
As to `Cc1csc(Nc2ccc(Cl)cc2)[n+]1-c1ccc(Cl)cc1`, the inhibition was 19.3%.
In the case of `COc1cccc(CN(C)C(=O)CC23CC4CC(CC(C4)C2)C3)c1OC`, the inhibition is -11.5%.
The figure for `COc1cccc(N(C(=O)C2COc3ccccc3O2)C(C(=O)NC2CCCCC2)c2ccc(O)cc2)c1` (stereo not given) is -2.98%; for `O=C(CC1Nc2ccccc2NC1=O)Nc1ccccc1` (stereo not given) it is 38.2% (active); for `CSC(=S)N/N=C/c1c[nH]c2ccccc12` it is 18.5%.
For the compound `Cc1cccc(NC(=S)Nc2ccc3cn[nH]c3c2)c1`, the inhibition was -14.2%.
With `O=C(C1=C(O)C(=O)N(CCOCCO)C1c1ccccn1)c1cccs1` (stereo not given), the inhibition was 29.3% (active).
For `Cc1cc(C(=O)OCC(=O)Nc2nnc(C(C)C)s2)c2ccccc2n1`, the inhibition is -2.62%.
Consider `Cc1cccc(OCC(=O)Nc2ccc(NC(=O)c3ccco3)c(C)c2)c1`, for which the inhibition is -4.8%.
To `COc1ccc(C(=O)NCC(=O)N/N=C/c2cccnc2)cc1` belongs -9.22%; to `O=C1CCCCN1CCCC(=O)N1CCCC(Nc2ccc(F)cc2)C1` (stereo not given), 7.4%.
Consider `O=C(CCc1nnc2ccc(NCc3ccccc3Cl)nn12)NCC1CCN(C2CCCC2)C1` (stereo not given), for which the inhibition was 8.94%.
`O=C(Nc1cccnc1Cl)c1cc(-c2ccccc2O)on1`: the inhibition is 73.1% (active).
Regarding `Cc1ccccc1OCC(=O)NCC(=O)OCC(=O)c1ccc2ccccc2c1`, the inhibition is 12.1%.
Regarding `COCCc1nn2c(=O)cc(COC(=O)c3cc(OC)c(OC)c(OC)c3)nc2s1`, the inhibition was -8.18%.
The figure for `CCOCCCNC(=O)C1(O)c2cc(Br)ccc2NC(=O)N1c1ccc(C)c(C)c1` (stereo not given) is -7.51%.
To `c1csc(-c2nnc(COc3ncnc4sccc34)o2)c1` belongs 13.6%; to `COc1cc(NC(=O)CCNC(=O)Cn2ccc3ccccc3c2=O)cc(OC)c1OC`, 11.7%.
To `O=C(Nc1ccc2c(c1)CCC2)c1cccc(S(=O)(=O)N2CCN(c3ccc(F)cc3)CC2)c1` belongs 86.5% (active).
In the case of `CCc1ccc(NC(=O)c2ccc(Cn3cc([N+](=O)[O-])cn3)cc2)cc1`, the inhibition is 51.8%.
With `Cc1cccc(N2C(=O)N3[C@H](c4ccc(F)cc4)[C@@H]4C(=O)N(C5CCCCC5)C(=O)[C@@H]4[C@]3(Cc3ccccc3)C2=O)c1`, the inhibition was -2.98%.
To `COc1cccc(/C=C2\C=C(c3ccc(C)cc3)OC2=O)c1OC(C)=O` belongs 11.6%; to `CC(C)CC(=O)NC(=S)Nc1cc(C(=O)O)ccc1Cl`, 30.7%.
`Cc1ccc(OCC(=O)Nc2ccc3oc(=O)ccc3c2)cc1C`: the inhibition was -5.7%.
For the compound `Fc1ccc(/C=N/n2c(COc3ccccc3)n[nH]c2=S)cc1`, the inhibition is -5.88%.
To `Cc1ccc(-c2csc(-c3cc(C)on3)n2)cc1` belongs 43% (active); to `O=C(COC(=O)CCC(=O)c1cccs1)NCc1ccco1`, -12.8%; to `Cc1ccccc1OCC(=O)Nc1nnc(S(=O)(=O)N2CCCC2)s1`, -10.5%.
With `Cc1ccc(N2CC(C(=O)NCCS(=O)(=O)N3CCN(c4ccccc4)CC3)CC2=O)cc1` (stereo not given), the inhibition is 4.33%.
Consider `COc1cccc(NC(=S)NCc2ccco2)c1`, for which the inhibition is -1.12%.
`CCOC(=O)C(C)n1cnc2sc(C)c(C)c2c1=O` (stereo not given): the inhibition was 17.6%.
To `O=c1c(-c2cccc(Cl)c2)c[nH]n1-c1ccccc1` belongs 77.1% (active); to `O=C(Nc1ccc(Br)cc1F)C1CC(=O)N(C2CCCCC2)C1` (stereo not given), 0.452%.
As to `CCSc1nnc(NC(=O)c2ccc(C)cc2)s1`, the inhibition was 71.3% (active).
For `CC1CCCC(C)N1C(=O)CSc1nnnn1C1CCCC1` (stereo not given), the inhibition is 53.7% (active).
For `CCCC(=O)Nc1c(O)c2ccccc2[nH]c1=O`, the inhibition was 25.5%.
In the case of `O=C(NC1CCCC1)C(c1ccco1)N(C(=O)c1ccco1)c1ccc(F)cc1` (stereo not given), the inhibition was 8.42%.
`CN(C)CCCn1c(=O)n(Cc2ccccc2)c(=O)c2c3c(sc21)CCCCC3`: the inhibition was -7.1%.
The figure for `O=C(C1CCN(S(=O)(=O)c2ccc(Br)s2)CC1)N1CCN(c2ccccc2)CC1` is 14.2%; for `COc1ccc(-c2nnc(SC(=O)N3c4ccccc4Sc4ccccc43)o2)cc1` it is 18.6%.
With `O=C(CCS(=O)(=O)c1ccccc1)Nc1nc2c(s1)CCCC2`, the inhibition was 20.4%.
The figure for `COc1ccc(CNc2cc(C)cc(C)c2)cc1OC` is -14.7%.
Turning to `C=C(C)C(=O)O[C@H]1C/C(C)=C\C(=O)/C=C(\C)[C@H](O)[C@@H]2OC(=O)C(=C)[C@@H]21`, the inhibition was 60% (active).
In the case of `COc1ccc(/C=C/C(=O)Nc2ccc3c(c2)OCCO3)cc1OC`, the inhibition was 35.4%.
`CNc1ccc(NC(C)=O)cc1[N+](=O)[O-]`: the inhibition was -5.19%.
The figure for `O=C(Nc1cccc(Br)c1)c1ccc2snnc2c1` is 64% (active); for `CC(C)CNC(=S)NNC(=O)c1nn(C)cc1Cl` it is 4.35%; for `CCc1ccccc1NC(=O)c1ccc2snnc2c1` it is -5.07%.
On to `CCNc1nc(-c2cc3ccccc3o2)cs1`, for which the inhibition was 83.5% (active).
For `c1ccc(-c2csc(N3CCc4ccccc4C3)n2)cc1`, the inhibition was 57.4%.
For the compound `NC(=NC(=O)c1ccccc1)N1CCOCC1`, the inhibition was -9.05%.
Take `CSc1c(SCc2ccccc2)cnn(Cc2ccccc2)c1=O`: the inhibition is 10.6%.
As for `CCCCOC(=O)Nc1nccs1`, the inhibition was 7.37% (active).
Turning to `O=C(CNC(=O)COc1ccccc1)NCCc1ccccn1`, the inhibition is -6.4%.
As for `CCN(CC)c1ccc(NC(=O)c2ccc(Cl)nc2)cc1`, the inhibition was 18.4%.
For the compound `CNc1[nH]ncc1[N+](=O)[O-]`, the inhibition was 120% (active).
The figure for `CC(Sc1nnc(-c2ccccc2F)n1C1CC1)C(N)=O` (stereo not given) is -9.07%; for `CC1CCC(NS(=O)(=O)c2ccc3c(c2)CC(=O)N3)CC1` (stereo not given) it is -4.99%; for `Cc1ccc(OCC(=O)Nc2ccccc2C(=O)NC2CC2)cc1C` it is -4.84%.
To `O=S(=O)(NC1CCCC1)c1ccc(-n2cnnn2)cc1` belongs -3.47%.
As to `CCc1nc(SCC(=O)Nc2ccccc2OC)n[nH]1`, the inhibition was -3.11%.
`CCOC(=O)c1ccc(NC(=S)N2CCN(c3ccccn3)CC2)cc1`: the inhibition was -8.31%.
For the compound `COc1ccc(-c2cc(C(=O)NCCCN3CCOCC3)no2)cc1`, the inhibition is 20%.
Consider `Cc1ccc(OCC(=O)Nn2cnc3ccccc32)cc1`, for which the inhibition is -4.5%.
Consider `CCOC(=O)c1oc2c(CN3CCN(C)CC3)c(O)ccc2c(=O)c1-c1ccc(Br)cc1`, for which the inhibition was 15.8%.
With `Cc1occc1C(=O)NNC(=S)NCC(C)C`, the inhibition was -8.32%.
For the compound `COc1ccc(CN2CC(C(=O)NCCc3ccc(Cl)cc3)CC2=O)cc1` (stereo not given), the inhibition is -11.7%.
To `CC(C)c1ccc2oc(=O)cc(CN3CCN(Cc4ccccc4)CC3)c2c1` belongs -3.05%; to `COC(=O)c1c(NC(=O)c2ccc(S(=O)(=O)N3CCOCC3)cc2)sc2c1CCN(C(C)C)C2`, -17.4%; to `CN(NS(=O)(=O)c1cccs1)c1ncc(C(F)(F)F)cc1Cl`, -2.15%.
In the case of `Cc1ccc2ccc3c(c2n1)NS(=O)(=O)c1ccccc1-3`, the inhibition is -4.77%.
With `CS(=O)(=O)N1CCCC(C(=O)Nc2ccccc2C(F)(F)F)C1` (stereo not given), the inhibition was -10%.
For `CCc1nccn1CCC(=O)N1CCCC(N2CCN(c3ccccc3F)CC2)C1` (stereo not given), the inhibition was -3.27%.
To `CC(=O)N1CCN(C(=O)C2(NC(=O)Nc3ccc(C)cc3)CCCCC2)CC1` belongs 23.1%; to `C/C(=N\NC(=S)NC1CCCCC1)c1ccc(C)o1`, 52.7% (active).
